# Measurements taken from PubChem BioAssay AID1626 (SRMLSC, 2009).
# Hit rate of the full screen: of about 220,000 compounds, about 2,000 (0.91%) were called active. Roughly 2% stayed inconclusive and do not appear here. A selection follows. Results with a measured potency or affinity are listed apart. Unmarked numbers belong to inactive results. Rule as the data show it: inconclusive = inhibition above about 80% without an active follow-up result; inactive = below that; test concentration not stated here.
# Test: M. tuberculosis H37Rv growth inhibitors, H37Rv strain (AID 1626);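 also: bacteria incubated seven days before Alamar blue readout; 0% = bacteria only wells and 100% = bacteria with antibiotic wells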
# Details: active compounds read high, concentration not given here
row,SMILES,inhibition [%]
1,COc1ccc(CSc2nnc(C)n2N)cc1Br,-9.64
2,COc1cc(/C=C(\NC(C)=O)C(=O)NC(C)(C)C)ccc1OC(C)=O,-3
3,COC(=O)CSc1nc(N)c(C#N)c(C(C)C)c1C#N,0.87
4,COC(=O)CSc1nc(N)c(C#N)c(-c2ccc(O)cc2)c1C#N,-2.05
5,CCCOC(=O)CSc1nc(N)c(C#N)c(CC)c1C#N,-6.1
6,CCOC(=O)CSc1nc(C)cc(C)c1C#N,-7.74
7,COc1ccc(N(CC(=O)Nc2c(C)n(C)n(-c3ccccc3)c2=O)S(=O)(=O)c2ccc(F)cc2)cc1,-0.85
8,CC(C)OC(=O)CSc1nnc(-c2cnccn2)n1-c1ccccc1,-8.06
9,CC(NC(=S)Nc1ccc([N+](=O)[O-])cc1)c1ccncc1 (configuration not stated),2.79
10,CC(C)(C)Nc1nc(SCc2ccccc2)nc(N2CCOCC2)n1,1.1
11,O=C(NCc1ccco1)C(=O)NCC1OCCN1S(=O)(=O)c1ccc(F)cc1 (configuration not stated),0.03
12,Nc1c2c(nc3ccccc13)N(C1CCCCC1)CC2,1.71
13,Nc1c2c(nc3ccc(Br)cc13)N(c1ccccc1)CC2,14.3
14,COC(=O)c1cnn(-c2nc3c(C)cccc3s2)c1C,-0.32
15,CCOC(=O)c1cnn(-c2nc3c(C)cccc3s2)c1C,-7.79
16,O=C(O)COCc1nc2ccccc2s1,0.38
17,CC(=O)N1CCN(c2ccc(NC(=O)c3ccc(N4CCCC4)c([N+](=O)[O-])c3)cc2Cl)CC1,44.6
18,CCCC(=O)N1CCN(c2ccc(NC(=O)c3cc4ccccc4o3)cc2Cl)CC1,11
19,O=C(Nc1cccc(Cl)c1N1CCOCC1)c1ccc([N+](=O)[O-])o1,1.19
20,O=C(Nc1ccc(N2CCOCC2)c(Cl)c1)c1ccc(Br)o1,5.36
21,CCCC(=O)N1CCN(c2ccc([N+](=O)[O-])cc2Cl)CC1,6.77
22,CCCC(=O)N1CCN(c2ccc(NC(=O)c3ccco3)cc2)CC1,-4.48
23,O=C(Nc1cccc(Cl)c1N1CCCCC1)c1ccc(N2CCOCC2)c([N+](=O)[O-])c1,2.9
24,CCCC(=O)N1CCN(c2ccc(NC(=O)c3ccc(Br)o3)cc2)CC1,-2.24
25,O=C(O)c1ccc(NC(=O)C2C3CCC(C3)C2C(=O)O)cc1 (configuration not stated),0.17
26,Cn1nc(-c2ccccc2)cc1NC(=O)Nc1ccc(C(C)(C)C)cc1,8.89
27,Cn1ncc(Br)c1NC(=O)Nc1ccc(OC(F)(F)F)cc1,5.76
